Data reported in PubChem BioAssay (NCATS).
Inconclusive results are not listed. Values without a mark were called inactive. The source made the active and inactive calls. Calls come from the whole dose curve; as a rule, active = well fitted cell-killing curve with a large enough effect; inconclusive = small, poorly fitted or top-dose-only effect, or effect the other way; inactive = no such curve, though single readings can be large or run the other way. Non-standard residues stand in square brackets, D forms with d. Residues, ends and D or L forms follow the SMILES beside them. *: point of attachment. Nva = CCC[C@H](N)C(=O)O; Cbz = O=C(OCc1ccccc1)*

Legend:
[1] = Quantitative High-Throughput drug screen in 47 multiple myeloma cell lines against the NCATS MIPE library collection: KMS28PE_JCRB cell viability assay (AID 1918983); note: nearly all actives have a fitted effect of over 35% in size
Summary of the method: (§1)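 Readout: median RLU from CellTiter-Glo after 5 min at room temperature. Preceding step was 48 h drug treatment of 500 cells/well at 37 °C, 5% CO2, with DMSO-only and media-only control wells.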

[2] = Quantitative High-Throughput drug screen in 47 multiple myeloma cell lines against the NCATS MIPE library collection: KMS34_JCRB cell viability assay (AID 1918985); note: nearly all actives have a fitted effect of over 40% in size
Summary of the method: as §1

[3] = Quantitative High-Throughput drug screen in 47 multiple myeloma cell lines against the NCATS MIPE library collection: XG6_PLB cell viability assay (AID 1919865); note: nearly all actives have a fitted effect of over 40% in size
Summary of the method: as §1

[4] = Quantitative High-Throughput drug screen in 47 multiple myeloma cell lines against the NCATS MIPE library collection: XG1_PLB cell viability assay (AID 1919866); note: nearly all actives have a fitted effect of over 35% in size
Summary of the method: as §1

[5] = Quantitative High-Throughput drug screen in 47 multiple myeloma cell lines against the NCATS MIPE library collection: VP6_DJ cell viability assay (AID 1919867); note: nearly all actives have a fitted effect of over 40% in size;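 for viability (% of DMSO): 100% = DMSO-only wells and 0% = wells with media alone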
Summary of the method: as §1

[6] = Quantitative High-Throughput drug screen in 47 multiple myeloma cell lines against the NCATS MIPE library collection: UTMC2_PLB cell viability assay (AID 1919868); conditions: CellTiter-Glo ATP luminescence, 48 h; viability (% of DMSO control): at 45.8 µM (top of the series); note: nearly all actives have a fitted effect of over 55% in size;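 for viability (% of DMSO control): 100% = DMSO-only wells and 0% = media-only wells without cells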
Summary of the method: as §1

[7] = Quantitative High-Throughput drug screen in 47 multiple myeloma cell lines against the NCATS MIPE library collection: PE2_PLB cell viability assay (AID 1919869); note: nearly all actives have a fitted effect of over 35% in size
Summary of the method: as §1

[8] = Quantitative High-Throughput drug screen in 47 multiple myeloma cell lines against the NCATS MIPE library collection: RPMI8226_ATCC cell viability assay (AID 1919871); note: nearly all actives have a fitted effect of over 30% in size
Summary of the method: as §1

[9] = Quantitative High-Throughput drug screen in 47 multiple myeloma cell lines against the NCATS MIPE library collection: OPM2_DSMZ cell viability assay (AID 1919872); note: nearly all actives have a fitted effect of over 30% in size
Summary of the method: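 qHTS of the MIPE 4.0 collection: 500 myeloma cells/well, 48 h drug exposure at 37C in 5% CO2, then CellTiter-Glo for 5 min at room temperature before luminescence reading.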

[10] = Quantitative High-Throughput drug screen in 47 multiple myeloma cell lines against the NCATS MIPE library collection: KMS11_JCRBsus cell viability assay (AID 1919873); note: nearly all actives have a fitted effect of over 50% in size
Summary of the method: as §1

[11] = Quantitative High-Throughput drug screen in 47 multiple myeloma cell lines against the NCATS MIPE library collection: KMS28BM_JCRB cell viability assay (AID 1919874); note: nearly all actives have a fitted effect of over 35% in size
Summary of the method: as §1

[12] = Quantitative High-Throughput drug screen in 47 multiple myeloma cell lines against the NCATS MIPE library collection: OCIMY7_PLB cell viability assay (AID 1918987); conditions: OCI-MY7 myeloma viability, CellTiter-Glo ATP, 48 h; viability (% of DMSO): at 45.8 µM (top of the series); note: nearly all actives have a fitted effect of over 65% in size
Summary of the method: as §1

[13] = Quantitative High-Throughput drug screen in 47 multiple myeloma cell lines against the NCATS MIPE library collection: OCIMY5_PLB cell viability assay (AID 1918988); note: nearly all actives have a fitted effect of over 65% in size
Summary of the method: as §1

[14] = Quantitative High-Throughput drug screen in 47 multiple myeloma cell lines against the NCATS MIPE library collection: OPM1_PLB cell viability assay (AID 1918989); note: nearly all actives have a fitted effect of over 40% in size
Summary of the method: as §1

[15] = Quantitative High-Throughput drug screen in 47 multiple myeloma cell lines against the NCATS MIPE library collection: SKMM1_PLB cell viability assay (AID 1919863); conditions: SKMM1 myeloma viability, CellTiter-Glo ATP, 48 h; viability: stronger effect = lower value; note: nearly all actives have a fitted effect of over 35% in size
Summary of the method: as §1

[16] = Quantitative High-Throughput drug screen in 47 multiple myeloma cell lines against the NCATS MIPE library collection: PCM6_Riken cell viability assay (AID 1919870); note: nearly all actives have a fitted effect of over 30% in size
Summary of the method: as §1

[17] = Quantitative High-Throughput drug screen in 47 multiple myeloma cell lines against the NCATS MIPE library collection: U266_ATCC cell viability assay (AID 1919864); note: nearly all actives have a fitted effect of over 35% in size;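 for viability (% of DMSO control): 0% = media-only wells without cells and 100% = DMSO-only wells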
Summary of the method: as §1

[18] = Quantitative High-Throughput drug screen in 47 multiple myeloma cell lines against the NCATS MIPE library collection: L363_DSMZ cell viability assay (AID 1918984); note: nearly all actives have a fitted effect of over 40% in size
Summary of the method: as §1
Potency is the fitted concentration of half-maximal effect.

| Compound | Potency [1] | Potency [2] | Potency [3] | Potency [4] | Potency [5] | Potency [6] | Potency [7] | Potency [8] | Potency [9] | Potency [10] | Potency [11] | Potency [12] | Potency [13] | Potency [14] | Potency [15] | Potency [16] | Potency [17] | Potency [18] | viability [15] [%] |
| --- | --- | --- | --- | --- | --- | --- | --- | --- | --- | --- | --- | --- | --- | --- | --- | --- | --- | --- | --- |
| C[C@@H]1C(=O)O[C@H]2CC34[C@H]5C[C@@H](C(C)(C)C)C36[C@H](OC(=O)[C@@H]6O)O[C@@]4(C(=O)O5)[C@]21O (stereo partly drawn) | inactive | inactive | inactive | inactive | inactive | inactive | inactive | inactive | inactive | inactive | inactive | – | – | – | – | – | – | – | – |
| Cc1cnc(Nc2ccc(CN3CCOCC3)cc2)nc1Nc1cccc(S(=O)(=O)NC(C)(C)C)c1 | 9.35 µM (active) | 2.35 µM (active) | 1.18 µM (active) | 0.935 µM (active) | 1.32 µM (active) | 0.743 µM (active) | 1.66 µM (active) | 4.18 µM (active) | 4.69 µM (active) | 1.18 µM (active) | 4.69 µM (active) | 0.526 µM (active) | 1.87 µM (active) | 0.935 µM (active) | 5.26 µM (active) | 5.26 µM (active) | – | – | – |
| COc1cc(CCc2cc(NC(=O)c3ccc(N4C[C@@H](C)N[C@@H](C)C4)cc3)n[nH]2)cc(OC)c1 | 13.2 µM (active) | 16.6 µM (active) | 8.33 µM (active) | 14.8 µM (active) | 7.43 µM (active) | 4.18 µM (active) | 11.8 µM (active) | 18.7 µM (active) | 13.2 µM (active) | 4.69 µM (active) | 16.6 µM (active) | 18.7 µM (active) | 16.6 µM (active) | – | – | 13.2 µM (active) | 20.9 µM (active) | – | – |
| N#Cc1c(C2CCNCC2)cc(-c2c(O)cccc2OCC2CC2)nc1N | – | – | 1.05 µM (active) | 4.18 µM (active) | 18.7 µM (active) | – | 18.7 µM (active) | – | – | – | – | 2.35 µM (active) | 14.8 µM (active) | 20.9 µM (active) | 18.7 µM (active) | 8.33 µM (active) | 13.2 µM (active) | – | – |
| CCOC(=O)[C@@H](N)Cc1ccc(-c2cc(O[C@H](c3ccc(Cl)cc3-n3ccc(C)n3)C(F)(F)F)nc(N)n2)cc1 | – | 16.6 µM (active) | 16.6 µM (active) | 23.5 µM (active) | 26.4 µM (active) | 20.9 µM (active) | 23.5 µM (active) | 20.9 µM (active) | 18.7 µM (active) | – | 18.7 µM (active) | – | 18.7 µM (active) | 23.5 µM (active) | 23.5 µM (active) | – | 23.5 µM (active) | 10.5 µM (active) | – |
| NC(=O)c1cccc(-c2cccc(OC(=O)NC3CCCCC3)c2)c1 | – | – | inactive | – | inactive | inactive | inactive | inactive | inactive | inactive | inactive | inactive | 29.6 µM (active) | – | – | inactive | inactive | – | 110 |
| FC(F)(F)c1ccc(Nc2nc3ccc(Oc4ccnc(-c5ncc(C(F)(F)F)[nH]5)c4)cc3[nH]2)cc1 | – | – | 16.6 µM (active) | 14.8 µM (active) | – | – | 26.4 µM (active) | 26.4 µM (active) | – | – | – | – | 16.6 µM (active) | 20.9 µM (active) | – | 18.7 µM (active) | – | 18.7 µM (active) | – |
| Cc1[nH]c(C=C2C(=O)Nc3ccccc32)c(C)c1CCC(=O)O | – | – | 0.372 µM (active) | 2.96 µM (active) | 13.2 µM (active) | 0.935 µM (active) | 9.35 µM (active) | – | – | – | 14.8 µM (active) | – | 18.7 µM (active) | 23.5 µM (active) | – | 10.5 µM (active) | 5.26 µM (active) | 9.35 µM (active) | – |
| Cc1coc2c1C(=O)C(=O)c1c-2ccc2c(C)cccc12 | – | 0.166 µM (active) | – | – | 11.8 µM (active) | – | – | – | – | – | – | 5.9 µM (active) | 14.8 µM (active) | 2.96 µM (active) | 14.8 µM (active) | 3.72 µM (active) | – | – | – |
| CC(Cc1ccc(O)c(O)c1)(NN)C(=O)O (stereo not drawn) | – | – | inactive | inactive | – | inactive | – | – | – | – | inactive | – | – | – | 16.6 µM (active) | – | – | inactive | – |
| Nc1nc2c(c(=O)[nH]1)N(C=O)[C@H](CNc1ccc(C(=O)N[C@@H](CCC(=O)O)C(=O)O)cc1)CN2 | – | inactive | inactive | inactive | inactive | – | inactive | inactive | inactive | inactive | inactive | – | inactive | inactive | – | inactive | – | – | – |
| Cc1cn([C@@H]2O[C@H](CO)[C@@H](O)[C@H]2F)c(=O)[nH]c1=O | – | inactive | – | inactive | 14.8 µM (active) | inactive | inactive | inactive | inactive | – | inactive | – | – | inactive | – | – | – | – | – |
| CCC[C@@H](C=O)NC(=O)[C@H](CC(C)C)NC(=O)[C@H](CC(C)C)NC(=O)OCc1ccccc1 (Cbz-Leu-Leu-[Nva]-aldehyde) | – | 0.743 µM (active) | 0.264 µM (active) | 0.372 µM (active) | 0.235 µM (active) | 1.48 µM (active) | 0.418 µM (active) | 1.32 µM (active) | 1.66 µM (active) | 0.148 µM (active) | 0.187 µM (active) | 0.372 µM (active) | 0.935 µM (active) | 0.59 µM (active) | 1.87 µM (active) | 0.469 µM (active) | 0.372 µM (active) | – | – |
